The values that follow come from PubChem BioAssay (NCATS).

Records with an inconclusive call do not appear. Unmarked numbers belong to inactive results. Activity calls are given as the source filed them. Calls follow the shape of the dose curve; as a rule, active = well fitted activation curve with a large enough effect; inconclusive = small, poorly fitted or top-dose-only effect; inactive = no such curve, though single readings can be large or run the other way.
Potency is read from the fitted curve at half-maximal effect.

The target of the experiment is Cellular tumor antigen p53 (Homo sapiens) (UniProt P04637). In words: Primary qHTS for small molecule compounds that upregulate eGFP-tagged delta133p53alpha (in N-terminal) cells. (AID 2060322). Also: nearly all actives have a fitted effect of over 75% in size.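 As to activation: series mostly up to about 56 µM; 0% = DMSO vehicle and 100% = reference activator.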 The settings on record: NCI-H358 eGFP-delta133p53alpha fluorescence, 24 h; activation: hits give high values. The essentials: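 NCI-H358 cells pre-induced 24 h with 10 ng/ml doxycycline to express N-terminal eGFP-delta133p53alpha, then dosed 24 h at 37C without doxycycline; fixed, Hoechst-stained, GFP intensity by laser scanning cytometry, normalized to DMSO (0%) and 57.5 uM 5-azacytidine (100%).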
Sequence of Cellular tumor antigen p53 (Homo sapiens) (P04637 whole entry, looked up): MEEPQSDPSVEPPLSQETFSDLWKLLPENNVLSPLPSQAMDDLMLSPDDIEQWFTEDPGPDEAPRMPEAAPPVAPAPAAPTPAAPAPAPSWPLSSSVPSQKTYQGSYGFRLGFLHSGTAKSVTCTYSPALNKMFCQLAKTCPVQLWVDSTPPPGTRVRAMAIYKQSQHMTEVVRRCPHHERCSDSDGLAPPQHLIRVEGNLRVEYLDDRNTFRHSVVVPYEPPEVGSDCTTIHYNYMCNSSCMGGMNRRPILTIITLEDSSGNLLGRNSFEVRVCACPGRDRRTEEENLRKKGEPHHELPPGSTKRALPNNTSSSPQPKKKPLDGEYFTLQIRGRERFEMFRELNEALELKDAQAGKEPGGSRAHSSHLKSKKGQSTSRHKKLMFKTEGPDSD
On the technique in general: qHTS replaces the single test concentration by a dilution series.
Take `NCC[C@H](O)C(=O)N[C@@H]1C[C@H](N)[C@@H](O[C@H]2O[C@H](CN)[C@@H](O)[C@H](O)[C@@H]2O)[C@H](O)[C@@H]1O[C@H]1O[C@H](CO)[C@@H](O)[C@H](N)[C@@H]1O`: the activation was -2.51%.

In the case of `O=C(Nc1ncc(SCCN2CCCC2)s1)[C@]1(c2ccc(S(=O)(=O)C3CC3)cc2)C[C@@H]1C1CCCCC1`, the activation was 26.3%. Same read-out and setting: with `CN1C(=O)c2ccccc2C1=O` the figure was 7.53%. The same measure, in the same setting: then `COC(=O)C=CC(=O)OC`, with -16.5%. For `NCCNCCNCCN`, the activation is -9.6%. Consider `C[C@H](NCc1ccc(OCc2cccc(F)c2)cc1)C(N)=O`, for which the Potency is 24.3 µM (active). Turning to `CC(C)N=C(N)/N=C(\N)Nc1ccc(Cl)cc1`, the activation is 0.837%. The same measure, in the same setting: with `CN=C(NC#N)NCCSCc1csc(N=C(N)N)n1` the figure was 9.6%; with `CCCCCCCCCCCCCCCCCCOCC(O)CO` (stereo not given), -16.4%. Regarding `CCC(C=C[C@@H]1OC(=O)C=C[C@H]1C)=C[C@H](C)CC=CC(C)=C[C@@H](C)C(=O)[C@@H](C)[C@H](O)[C@@H](C)CC(C)=CC(=O)O`, the Potency was 0.287 µM (active). Consider `CCN1CCCC1=O`, for which the activation is 10.7%. Take `CCOC(=O)NNc1ccc(N(CC)CC(C)O)nn1` (stereo not given): the activation is 15.1%. On the same count and under the same terms, with `CCCCCOc1ccccc1/C(=C\SC)n1ccnc1` the figure was -16.7%; with `CN(C(=O)C(Cl)Cl)c1ccc(OC(=O)c2ccco2)cc1`, 5.02%; with `CC(C)(C)C(=O)OCOC(=O)C1N2C(=O)CC2S(=O)(=O)C1(C)C` (stereo not given), 3.95%. Still for that read-out and setting: then `CN1CCc2cccc3c2[C@H]1Cc1ccc(O)c(O)c1-3`, with 21.8%. Still for that read-out and setting: with `CC(COc1ccccc1)NN` (stereo not given) the figure was 6.69%; with `Nc1ccc(-c2ccc3ccccc3n2)cc1`, 29.5%. With `C[C@H]1[C@H](NC(=O)/C(=N/OC(C)(C)C(=O)O)c2csc(N)n2)C(=O)N1S(=O)(=O)O` (stereo in doubt), the activation was 5.08%.

Turning to `CC[C@H](NC(=O)[C@H](C)NC)C(=O)N1C[C@@H](O)C[C@H]1Cc1c(-c2[nH]c3cc(F)ccc3c2C[C@H]2C[C@H](O)CN2C(=O)[C@H](CC)NC(=O)[C@H](C)NC)[nH]c2cc(F)ccc12`, the activation is 21.3%. Same read-out and setting: with `Cc1cnn(C)c1C(=O)Nc1cc(Nc2ccc3c(C=Cc4ccccn4)n[nH]c3c2)ccc1F` the figure was 18.7%. With `OC1(c2ccccc2)CCNCC1`, the activation was 0.565%. As for `O=C1C(Cl)=C(N2CCOCC2)C(=O)N1c1ccc(Cl)c(Cl)c1`, the activation was -1%. Still for that read-out and setting: then `O=C(OOC(=O)c1ccccc1)c1ccccc1`, with -15.1%; and `NCc1ccc(S(N)(=O)=O)cc1`, with -15.9%; and `C#CC(C)(CC)OC(=O)c1ccccc1C(=O)O` (stereo not given), with -11.9%.

`O[C@@H]1CO[C@H]2[C@@H]1OC[C@@H]2O`: the activation is -14.2%. On the same count and under the same terms, then `CC(=C(CCOC(=O)C(C)C)SSC(CCOC(=O)C(C)C)=C(C)N(C=O)Cc1cnc(C)nc1N)N(C=O)Cc1cnc(C)nc1N`, with -4.18%.

For the molecule `O=C(O)c1ccccc1NCCc1ccccc1`, the activation was -1.69%. On the same count and under the same terms, then `CCC1(c2cnc[nH]2)Cc2ccccc2C1`, with -7.53%.

Regarding `O=C1CC2(CCCC2)CC(=O)N1`, the activation was -7.34%. On to `CNC(=O)c1ccc(Nc2cc(Nc3ccccc3S(=O)(=O)C(C)C)c3cc[nH]c3n2)nc1`, for which the Potency is 19.3 µM (active). For the molecule `Cc1ccc(Cl)c(OCC(O)CNC(C)(C)C)c1` (stereo not given), the activation was -2.51%. On the same count and under the same terms, with `COc1ccc2c(c1)c(CC(=O)OC/C=C(\C)CC/C=C(\C)CCC=C(C)C)c(C)n2C(=O)c1ccc(Cl)cc1` the figure was -1.69%; with `O=C(OCc1ccccc1)c1ccc(O)cc1`, -15.3%; with `CC(=O)N(c1onc(C)c1C)S(=O)(=O)c1ccc(N)cc1`, -0.565%. Same read-out and setting: with `Cc1ncc([N+](=O)[O-])n1C` the figure was -0.565%; with `Cc1c(Cn2ccnc2)c2ccccc2n1CCC(=O)O`, -8.47%.

With `COc1cc(C(=O)N2CCOCC2)cc(OC)c1OC`, the activation is 20.9%.

With `C=CCN1CCc2c(cc(O)c(O)c2Cl)C(c2ccccc2)C1` (stereo not given), the activation was -14.2%.
